This note sets out measurements from PubChem BioAssay (Tox21).

The structures appear in SMILES notation. Inconclusive results are not listed. A number with no mark means an inactive call. Active and inactive are the calls of the source. Calls come from the whole dose curve; as a rule, active = well fitted cell-killing curve with a large enough effect in the repeat runs; inconclusive = weak or mixed curves, or effect the other way; inactive = no such curve, though single readings can be large or run the other way.
% is set by controls: 0 for no effect and ±100 for the full control effect; potency is the fitted concentration of half-maximal effect.

The experiment in a line: qHTS assay to identify small molecule agonists of the RXR signaling pathway - cell viability counter screen (AID 1159529). Note: nearly all actives have a fitted effect of over 50% in size. Conditions: RXR-alpha-bla HEK293T viability, CellTiter-Glo, 16 h; series mostly up to 76.8 µM; activity change, negative = cytotoxicity: at the top concentration. The gist of the method: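 CellTiter-Glo luminescence gave viability in the wells also read for beta-lactamase. Cells (RXR-alpha-UAS-bla HEK 293T, 2% charcoal-stripped FBS medium) had 5 hr plating, then 16 hr compound exposure at 37 C; tetraoctyl ammonium bromide served as positive control.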
In general terms: In qHTS, concentration-response curves come from the screen itself.
Regarding `CC(=O)Oc1ccc(C2(c3ccc(OC(C)=O)cc3)C(=O)Nc3ccccc32)cc1`, the “activity change, negative = cytotoxicity” value is -0.755% [at 35.3 µM]. As to `CC(C)(C)C1=CC(=O)C=C(C(C)(C)C)C1=O`, the “activity change, negative = cytotoxicity” value is 9.2%. Same read-out and setting: under `CCCCCCCC/C=C\CCCCCCCC(=O)NCc1ccc(O)c(OC)c1` stands -3.53% [at 35.3 µM]; under `CCCCCCCC/C=C/CCCOC(C)=O`, -2.23%. Turning to `O=S(=O)(O)CCCN1CCOCC1`, the “activity change, negative = cytotoxicity” value was 8.58%. On the same count and under the same terms, under `CCN(CC)CCSC(=O)C(c1ccccc1)c1ccccc1` stands -21.6% [at 35.3 µM]; under `COc1cccc(CCc2ccccc2OCC(CN(C)C)OC(=O)CCC(=O)O)c1` (centres undefined), -17.4% [at 35.3 µM]; under `CCCCNc1c(C(=O)OCC)c(C)nc2c1cnn2CC`, 4.91% [at 35.3 µM]. `Cc1cn[nH]c1`: the “activity change, negative = cytotoxicity” value is 1.17% [at 35.3 µM]. Take `NC1(c2ccc(-c3nc4ccn5c(=O)[nH]nc5c4cc3-c3ccccc3)cc2)CCC1`: the Potency was 21.3 µM (active). `CCNc1nc(NC(C)CC)nc(OC)n1` (centres undefined): the “activity change, negative = cytotoxicity” value was -0.172%. Same read-out and setting: under `NCCCC(O)(P(=O)(O)O)P(=O)(O)O` stands 0.434% [at 35.3 µM]; under `COC(=O)CC(C)CCC=C(C)C` (centres undefined), -27.6%. In the case of `O=C1NCCN1CCN1CCC(c2cn(-c3ccc(F)cc3)c3ccc(Cl)cc23)CC1`, the Potency was 21.3 µM (active). As to `CC(=O)Oc1ccc(C2(c3ccc(OC(C)=O)cc3)Oc3ccccc3NC2=O)cc1`, the “activity change, negative = cytotoxicity” value is -15.7% [at 35.3 µM].

As to `CCCCCCCCCCCC(=O)N(CC)CC`, the “activity change, negative = cytotoxicity” value is -17.7%. Consider `Cc1ccc(CCn2c3c(c4cc(Cl)ccc42)CN(C)CC3)cn1`, for which the Potency is 16.9 µM (active). Consider `N[C@@H](CSSC[C@H](N)C(=O)O)C(=O)O`, for which the activity change, negative = cytotoxicity is -20.1% [at 0.29 µM].

On to `ClC/C=C\CCl`, for which the “activity change, negative = cytotoxicity” value was 0.926%.
